According to PubChem BioAssay (NCI):
The panel holds about 83,000 compounds, 20% with a hit somewhere; the sample as a whole holds those more often.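 Negative percent growth values reflect cell death: -40 means 40% of the cells present at the start died, and -100 means all died.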 Unmarked numbers belong to inactive results. Active and inactive are the calls of the source. Rule for the calls: active = growth percent below 10; inactive = the rest.

Legend:
Assay in all cases: NCI-60 one-dose screen, 48 h (100 = growth as untreated, 0 = no growth, -100 = all killed)
Details in all cases: 10 µM unless noted
[1] = test system: NCI-H23 lung
[2] = test system: NCI-H226 lung
[3] = test system: NCI-H322M lung
[4] = test system: HOP-62 NSCLC
[5] = test system: NCI-H460 lung
[6] = test system: HOP-92 NSCLC
[7] = test system: NCI-H522 lung
[8] = test system: A549/ATCC NSCLC
[9] = test system: 786-0 renal
[10] = test system: COLO 205 colon
[11] = test system: DU-145 prostate
[12] = test system: K-562 leukemia
[13] = test system: MALME-3M melanoma
[14] = test system: MDA-MB-231 breast
[15] = test system: RXF 393 renal
[16] = test system: SF-268 CNS
[17] = test system: SF-295 CNS
[18] = test system: SF-539 CNS
[19] = test system: UACC-257 melanoma
[20] = test system: M14 melanoma

SMILES	growth [1]	growth [2]	growth [3]	growth [4]	growth [5]	growth [6]	growth [7]	growth [8]	growth [9]	growth [10]	growth [11]	growth [12]	growth [13]	growth [14]	growth [15]	growth [16]	growth [17]	growth [18]	growth [19]	growth [20]
COc1cc(N2C(=O)[C@H](O)C2c2ccc(SC)cc2)cc(OC)c1OC (stereo not given in full)	23%	68.6%	37.1%	21.6%	5.6% (active)	26.1%	-19.8% (active)	17%	11.3%	-53.3% (active)	3.72% (active)	5.68% (active)	71.7%	30.3%	15.3%	28.1%	10.1%	16.3%	42.1%	6.4% (active)
COc1cc(CNC(=O)CCCC/C=C/C(C)C)ccc1OCc1nnc(Nc2ccc([N+](=O)[O-])cc2)o1	54.9%	62.1%	57.6%	67.6%	33.5%	-2.56% (active)	73%	49%	22.2%	70.9%	62%	59.6%	69.6%	67.1%	54.1%	79.7%	64.9%	70.2%	77.6%	66.4%
O=C1c2cccnc2C(=O)c2c1c(C(=O)NCCCN1CCCCC1)c1ccccn21	-36.1% (active)	-39.8% (active)	-35.9% (active)	-37.5% (active)	-69.9% (active)	-30.5% (active)	-51% (active)	-42.9% (active)	5.99% (active)	-82.2% (active)	-94.4% (active)	-25.4% (active)	-92.6% (active)	-3.12% (active)	-39.5% (active)	-13% (active)	-13.6% (active)	-61.2% (active)	-82.8% (active)	-88.1% (active)
O=C(/C=C/c1cn(-c2ccccc2)nc1-c1ccc([N+](=O)[O-])cc1)c1ccc(Cl)cc1	48.4%	39%	75.1%	24.5%	29.1%	58.5%	23.3%	61.8%	-92.5% (active)	40.2%	20.4%	12.4%	49.7%	14.7%	27.3%	34.5%	77%	30%	103%	37.8%
COc1ccc(-c2nc3c(c(-c4ccccc4)nn3-c3ccccc3)c(-c3ccc(N4CCN(C)CC4)cc3)c2C#N)cc1	98.6%	94.2%	97.5%	103%	101%	83.2%	94.4%	89.3%	78.9%	114%	92.9%	8.47% (active)	94.6%	97.9%	76%	105%	107%	95.7%	95.5%	104%
O=C(OCc1ccc2c(Cl)cc(Cl)c(O)c2n1)n1cncn1	44.5%	59.1%	50.4%	27.5%	19.9%	49.4%	51.4%	22.1%	45.7%	96.5%	38.7%	18.2%	33%	59.6%	45.9%	24.1%	20%	15.7%	41.2%	20.4%
COc1ccc(-c2nnc(-c3ccc4c(c3)nc(-c3ccncc3)n4C3CCCCC3)o2)cc1	72.8%	63.6%	82%	67.7%	73.7%	44.8%	61.4%	59.2%	66.3%	59.2%	68.5%	43.3%	82%	63.8%	69.7%	66.7%	67.7%	70.3%	77.6%	70.5%
